Data: the supplement of paper PMC4723716
± gives the uncertainty stated by the source. Over roughly 9,900 compounds, “viability index relative to DMSO control” has its median near 1; the lowest 2% begin near 0.85. This excerpt belongs to a sample that is enriched for the lowest values.

Tested on: Plasmodium falciparum NF54 stage V gametocytes
Assay: viability index relative to DMSO control (fraction); higher = less gametocyte killing
Conditions: 2.5 µM, incubation time: 72 h
Procedure: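 Broad DOS informer set and blood-stage-active DOS compounds screened in duplicate at 2.5 µM against P. falciparum NF54 stage V gametocytes with the serum-free one-step SaLSSA (1536-well): 72 h at 37 °C under low oxygen, then saponin lysis and MitoTracker Red CMXRos staining, with high-content imaging. Viability index = viable-object count divided by the plate mean of DMSO wells (0 = killed, about 1 = inactive).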

[1] = library set: Broad Institute DOS

SMILES | viability index [1] | viability index (library set: Broad Institute Blood Stage)
COc1ccc2c3c([nH]c2c1)[C@@H](CO)N(C[C@]31CCN(C)CC1)S(=O)(=O)c1ccccc1 | 1.04 ± 0.032 | 
N#Cc1cccc(-c2ccc([C@H]3[C@@H]4CN(C(=O)c5ccc6c(c5)OCO6)C[C@H]3N4)cc2)c1 | 1.09 ± 0.072 | 
CCCC(=O)N1C[C@@]2(C1)CN([C@@H](CO)c1[nH]c3cc(OC)ccc3c21)S(=O)(=O)c1ccc(C)cc1 | 0.9841 ± 0.0028 | 
CCc1nc(N2[C@@H](C#N)[C@H](c3ccccc3-c3ccccc3C)[C@@H]2CO)sc1C | 0.81 ± 0.063 | 
CCCC(=O)N1CC[C@@]2(CC1)CN([C@@H](CO)c1[nH]c3cc(OC)ccc3c21)S(=O)(=O)c1ccc(C)cc1 |  | 0.655 ± 0.046
COc1ccc2c3c([nH]c2c1)[C@@H](CO)N(Cc1ccc(Cl)cc1)C[C@]31CN(C1)S(C)(=O)=O | 0.931 ± 0.095 | 
O=C(c1ccc(F)cc1)N1C[C@@H]2N[C@H](C1)[C@H]2c1ccc(-c2cccnc2)cc1 | 1.08 ± 0.12 | 
O=C(Cc1ccncc1)N1CC[C@@H]2[C@H]1c1cc(-c3ccccc3F)ccc1N[C@@H]2CO | 1.03 ± 0.046 | 
N#Cc1ccc(-c2ccc([C@H]3[C@@H]4CN(C(=O)c5cccnc5)C[C@H]3N4)cc2)cc1 | 1.15 ± 0.046 | 
CCCC(=O)N1C[C@@]2(C1)CN([C@H](CO)c1[nH]c3cc(OC)ccc3c21)S(=O)(=O)c1ccc(C)cc1 | 0.946 ± 0.074 | 
COc1ccc(CN2C[C@]3(CN(C3)S(=O)(=O)c3ccc(C)cc3)c3c([nH]c4cc(OC)ccc34)[C@H]2CO)cc1 | 0.793 ± 0.014 | 
CCS(=O)(=O)N1CC[C@@]2(CC1)CN([C@@H](CO)c1[nH]c3cc(OC)ccc3c21)S(=O)(=O)c1ccc(C)cc1 | 0.934 ± 0.052 | 
O=C(C[C@H]1C=C[C@@H](NC(=O)c2ccncc2)[C@H](CO)O1)NCC1CC1 | 1.029 ± 0.0019 | 
CO[C@@H]1CN(C)C(=O)c2ccc(NS(C)(=O)=O)cc2OC[C@@H](C)N(C(=O)CN(C)C)C[C@H]1C | 0.977 ± 0.055 | 
COc1ccc2c3c([nH]c2c1)[C@H](CO)N(C[C@]31CN(C1)C(=O)Cc1cccnc1)S(C)(=O)=O | 1.08 ± 0.04 | 
COc1ccc2c3c([nH]c2c1)[C@H](CO)N(Cc1ccc(Cl)cc1)C[C@]31CN(C1)S(C)(=O)=O | 0.931 ± 0.066 | 
COc1ccc2c3c([nH]c2c1)[C@H](CO)N(C[C@]31CCN(CC1)C(=O)Cc1cccnc1)S(=O)(=O)c1ccc(C)cc1 | 0.75 ± 0.079 | 
COc1ccc2c3c([nH]c2c1)[C@@H](CO)N(C[C@]31CCN(CC1)C(=O)Cc1cccnc1)S(=O)(=O)c1ccc(C)cc1 | 0.827 ± 0.019 | 
CCc1nc(N2[C@@H](C#N)[C@@H](c3ccccc3-c3ccccc3C)[C@@H]2CO)sc1C | 1.08 ± 0.12 | 
COc1ccc2c3c([nH]c2c1)[C@@H](CO)N(C[C@]31CN(C1)C(=O)Cc1cccnc1)S(C)(=O)=O | 1.06 ± 0.048 | 
CCc1nc(N2[C@H](C#N)[C@@H](c3ccccc3-c3ccccc3C)[C@@H]2CO)sc1C | 1.07 ± 0.088 | 
N#Cc1cccc(-c2ccc([C@@H]3[C@@H]4CN(C(=O)c5ccc6c(c5)OCO6)C[C@H]3N4)cc2)c1 | 0.896 ± 0.077 | 
N#Cc1ccc(-c2ccc([C@@H]3[C@@H]4CN(C(=O)c5cccnc5)C[C@H]3N4)cc2)cc1 | 0.81 ± 0.2 | 
CCS(=O)(=O)N1CC[C@@]2(CC1)CN([C@H](CO)c1[nH]c3cc(OC)ccc3c21)S(=O)(=O)c1ccc(C)cc1 | 1 ± 0.046 | 
C[C@@H]1CN([C@@H](C)CO)C(=O)c2cc(NS(=O)(=O)c3cn(C)cn3)ccc2O[C@H]1CN(C)S(=O)(=O)c1ccc(F)cc1 | 1.06 ± 0.038 | 
Cc1ccccc1-c1ccc([C@H]2[C@H]3CN(S(C)(=O)=O)CC(=O)N3[C@H]2CO)cc1 | 0.975 ± 0.047 | 
N#Cc1ccc(-c2ccc([C@@H]3[C@@H]4CN(C(=O)Nc5ccc6c(c5)OCO6)C[C@H]3N4)cc2)cc1 | 0.56 ± 0.15 | 
